The values below come from ChEMBL document CHEMBL1961873, “Compounds: GSK PKIS; Assays: Nanosyn kinase panel” (2012).

Molecules are shown by their SMILES.

Usually inhibition stands for the change of the read-out against control, counted positive when it falls.

Assay [1] deals with Sphingosine kinase 1 (Homo sapiens) (UniProt Q9NYA1). Particulars: at 1 µM.
Assay [2] concerns the target T1, Sphingosine kinase 2 (Homo sapiens) (UniProt Q9NRA0).
T1 sequence (whole entry): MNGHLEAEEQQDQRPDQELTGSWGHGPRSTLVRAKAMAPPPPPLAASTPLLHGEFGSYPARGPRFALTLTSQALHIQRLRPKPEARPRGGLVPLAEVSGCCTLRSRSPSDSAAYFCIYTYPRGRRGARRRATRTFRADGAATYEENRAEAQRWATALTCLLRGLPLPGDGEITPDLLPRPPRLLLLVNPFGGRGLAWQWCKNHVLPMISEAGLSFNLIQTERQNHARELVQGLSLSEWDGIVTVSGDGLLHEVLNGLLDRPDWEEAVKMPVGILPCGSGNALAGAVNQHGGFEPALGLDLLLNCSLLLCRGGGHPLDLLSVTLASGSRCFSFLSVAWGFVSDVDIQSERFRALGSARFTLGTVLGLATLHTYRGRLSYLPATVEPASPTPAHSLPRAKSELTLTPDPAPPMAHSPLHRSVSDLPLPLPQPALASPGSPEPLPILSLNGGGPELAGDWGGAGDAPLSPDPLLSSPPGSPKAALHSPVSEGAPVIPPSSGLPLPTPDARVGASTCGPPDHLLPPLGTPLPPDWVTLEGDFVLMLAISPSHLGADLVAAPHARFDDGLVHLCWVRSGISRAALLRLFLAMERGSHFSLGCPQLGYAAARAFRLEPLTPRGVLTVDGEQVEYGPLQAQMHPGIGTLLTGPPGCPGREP
Conditions: at 0.1 µM.

The target in assay [3] is T1, Sphingosine kinase 2 (Homo sapiens). Conditions: at 1 µM.
Assay [4] concerns the target Casein kinase II subunit alpha (Homo sapiens) (UniProt P68400). Conditions: at 0.1 µM.
For assay [5] the target is unchanged. Particulars: at 1 µM.
Assay [6] concerns the target T2, Inhibitor of nuclear factor kappa-B kinase subunit alpha (Homo sapiens) (UniProt O15111).
T2 sequence (whole entry): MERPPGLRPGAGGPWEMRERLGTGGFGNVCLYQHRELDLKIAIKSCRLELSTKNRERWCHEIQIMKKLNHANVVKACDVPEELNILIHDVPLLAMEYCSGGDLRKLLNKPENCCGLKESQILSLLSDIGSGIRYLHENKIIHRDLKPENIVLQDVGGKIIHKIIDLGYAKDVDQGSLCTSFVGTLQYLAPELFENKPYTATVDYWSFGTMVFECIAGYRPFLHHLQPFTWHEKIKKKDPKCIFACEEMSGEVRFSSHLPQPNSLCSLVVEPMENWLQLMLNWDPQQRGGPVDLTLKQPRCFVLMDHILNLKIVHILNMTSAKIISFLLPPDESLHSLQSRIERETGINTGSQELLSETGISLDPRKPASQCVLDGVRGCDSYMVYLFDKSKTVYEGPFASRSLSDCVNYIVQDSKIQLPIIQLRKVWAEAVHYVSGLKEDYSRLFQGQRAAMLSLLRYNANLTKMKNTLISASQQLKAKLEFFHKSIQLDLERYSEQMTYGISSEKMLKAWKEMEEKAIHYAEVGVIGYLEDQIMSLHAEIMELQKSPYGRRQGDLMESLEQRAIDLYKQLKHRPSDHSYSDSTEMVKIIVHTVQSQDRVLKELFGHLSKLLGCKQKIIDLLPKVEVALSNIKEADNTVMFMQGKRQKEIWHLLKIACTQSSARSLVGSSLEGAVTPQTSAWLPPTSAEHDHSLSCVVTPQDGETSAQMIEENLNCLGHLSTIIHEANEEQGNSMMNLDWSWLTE
Particulars: at 0.1 µM.

For assay [7], the target named is T2, Inhibitor of nuclear factor kappa-B kinase subunit alpha (Homo sapiens). Conditions: at 1 µM.
Assay [8] deals with T3, Inhibitor of nuclear factor kappa-B kinase subunit beta (Homo sapiens) (UniProt O14920).
T3 sequence (whole entry): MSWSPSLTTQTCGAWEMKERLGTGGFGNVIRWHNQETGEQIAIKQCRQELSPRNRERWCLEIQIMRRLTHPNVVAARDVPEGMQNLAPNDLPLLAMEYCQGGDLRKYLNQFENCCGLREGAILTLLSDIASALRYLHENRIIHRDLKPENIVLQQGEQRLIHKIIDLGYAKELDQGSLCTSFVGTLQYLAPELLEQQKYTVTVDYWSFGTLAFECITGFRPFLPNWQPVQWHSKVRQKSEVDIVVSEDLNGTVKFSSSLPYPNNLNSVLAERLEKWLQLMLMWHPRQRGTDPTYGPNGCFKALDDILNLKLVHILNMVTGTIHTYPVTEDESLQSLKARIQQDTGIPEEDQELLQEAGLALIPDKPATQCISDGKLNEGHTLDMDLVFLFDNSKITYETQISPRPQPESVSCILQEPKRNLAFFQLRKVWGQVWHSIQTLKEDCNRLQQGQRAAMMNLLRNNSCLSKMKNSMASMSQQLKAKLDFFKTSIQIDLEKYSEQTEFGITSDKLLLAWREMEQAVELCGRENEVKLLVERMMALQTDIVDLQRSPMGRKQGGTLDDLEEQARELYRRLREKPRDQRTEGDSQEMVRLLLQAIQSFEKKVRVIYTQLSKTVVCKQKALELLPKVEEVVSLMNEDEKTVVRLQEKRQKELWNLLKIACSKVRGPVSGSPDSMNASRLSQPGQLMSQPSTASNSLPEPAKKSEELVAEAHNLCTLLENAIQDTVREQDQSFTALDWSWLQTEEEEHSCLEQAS
Particulars: at 0.1 µM.

The target in assay [9] is T3, Inhibitor of nuclear factor kappa-B kinase subunit beta (Homo sapiens). Conditions: at 1 µM.
Assay [10] deals with T4, Inhibitor of nuclear factor kappa-B kinase subunit epsilon (Homo sapiens) (UniProt Q14164).
T4 sequence (whole entry): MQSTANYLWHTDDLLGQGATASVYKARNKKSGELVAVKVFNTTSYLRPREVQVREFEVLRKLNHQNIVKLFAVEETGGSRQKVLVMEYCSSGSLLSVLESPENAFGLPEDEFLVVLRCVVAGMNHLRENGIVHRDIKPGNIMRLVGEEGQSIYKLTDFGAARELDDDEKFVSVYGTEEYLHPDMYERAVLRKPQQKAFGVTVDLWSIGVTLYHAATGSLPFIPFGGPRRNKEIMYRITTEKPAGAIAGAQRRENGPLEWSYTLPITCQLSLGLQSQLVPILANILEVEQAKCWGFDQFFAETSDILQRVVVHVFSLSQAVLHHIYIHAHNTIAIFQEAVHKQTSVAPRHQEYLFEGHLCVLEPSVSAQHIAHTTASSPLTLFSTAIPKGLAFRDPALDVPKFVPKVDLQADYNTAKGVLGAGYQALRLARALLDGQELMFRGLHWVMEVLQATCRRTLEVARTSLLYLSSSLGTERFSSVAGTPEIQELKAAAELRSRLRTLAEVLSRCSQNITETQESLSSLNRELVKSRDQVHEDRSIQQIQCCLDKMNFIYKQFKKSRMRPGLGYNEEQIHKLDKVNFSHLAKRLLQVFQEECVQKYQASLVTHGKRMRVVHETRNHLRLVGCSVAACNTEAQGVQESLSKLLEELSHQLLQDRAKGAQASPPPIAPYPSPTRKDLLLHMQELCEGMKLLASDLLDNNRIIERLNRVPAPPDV
Conditions: at 0.1 µM.

For assay [11], the target named is T4, Inhibitor of nuclear factor kappa-B kinase subunit epsilon (Homo sapiens). Particulars: at 1 µM.
The target of assay [12] is T5, Serine/threonine-protein kinase Nek1 (Homo sapiens) (UniProt Q96PY6).
T5 sequence (whole entry): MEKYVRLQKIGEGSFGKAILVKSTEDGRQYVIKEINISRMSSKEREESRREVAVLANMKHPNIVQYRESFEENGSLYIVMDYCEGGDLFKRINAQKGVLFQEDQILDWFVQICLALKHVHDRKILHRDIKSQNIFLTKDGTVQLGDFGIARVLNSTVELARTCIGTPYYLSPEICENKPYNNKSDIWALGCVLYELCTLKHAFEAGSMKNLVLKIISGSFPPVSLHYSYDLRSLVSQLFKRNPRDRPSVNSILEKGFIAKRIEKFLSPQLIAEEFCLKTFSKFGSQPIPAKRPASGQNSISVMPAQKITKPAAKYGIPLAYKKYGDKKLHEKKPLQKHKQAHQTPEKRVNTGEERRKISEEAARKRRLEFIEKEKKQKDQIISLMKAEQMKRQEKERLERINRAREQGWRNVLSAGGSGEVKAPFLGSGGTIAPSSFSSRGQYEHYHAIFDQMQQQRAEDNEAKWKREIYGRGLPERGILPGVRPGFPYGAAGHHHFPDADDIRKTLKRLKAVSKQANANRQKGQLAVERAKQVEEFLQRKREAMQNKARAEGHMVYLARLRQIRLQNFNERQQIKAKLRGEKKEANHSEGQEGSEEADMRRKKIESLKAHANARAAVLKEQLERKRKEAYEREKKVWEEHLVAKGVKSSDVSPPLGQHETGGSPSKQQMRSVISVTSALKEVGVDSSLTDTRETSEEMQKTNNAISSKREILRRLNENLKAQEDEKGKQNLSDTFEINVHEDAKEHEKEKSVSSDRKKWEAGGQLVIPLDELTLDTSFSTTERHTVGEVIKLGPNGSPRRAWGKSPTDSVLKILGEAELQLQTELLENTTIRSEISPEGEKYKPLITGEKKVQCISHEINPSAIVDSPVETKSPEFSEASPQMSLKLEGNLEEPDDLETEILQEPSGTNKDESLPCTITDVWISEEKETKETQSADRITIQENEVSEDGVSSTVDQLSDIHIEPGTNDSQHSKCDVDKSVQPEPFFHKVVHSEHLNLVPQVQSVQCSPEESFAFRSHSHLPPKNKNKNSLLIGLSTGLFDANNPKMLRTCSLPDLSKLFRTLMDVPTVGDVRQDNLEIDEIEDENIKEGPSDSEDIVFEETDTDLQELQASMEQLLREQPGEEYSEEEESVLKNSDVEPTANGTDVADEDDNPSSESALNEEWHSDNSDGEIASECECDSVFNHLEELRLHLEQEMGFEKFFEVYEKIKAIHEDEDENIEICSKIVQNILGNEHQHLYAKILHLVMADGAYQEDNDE
Conditions: at 0.1 µM.

The target in assay [13] is T5, Serine/threonine-protein kinase Nek1 (Homo sapiens). Conditions: at 1 µM.
The target in assay [14] is T6, Serine/threonine-protein kinase Nek2 (Homo sapiens) (UniProt P51955).
T6 sequence (whole entry): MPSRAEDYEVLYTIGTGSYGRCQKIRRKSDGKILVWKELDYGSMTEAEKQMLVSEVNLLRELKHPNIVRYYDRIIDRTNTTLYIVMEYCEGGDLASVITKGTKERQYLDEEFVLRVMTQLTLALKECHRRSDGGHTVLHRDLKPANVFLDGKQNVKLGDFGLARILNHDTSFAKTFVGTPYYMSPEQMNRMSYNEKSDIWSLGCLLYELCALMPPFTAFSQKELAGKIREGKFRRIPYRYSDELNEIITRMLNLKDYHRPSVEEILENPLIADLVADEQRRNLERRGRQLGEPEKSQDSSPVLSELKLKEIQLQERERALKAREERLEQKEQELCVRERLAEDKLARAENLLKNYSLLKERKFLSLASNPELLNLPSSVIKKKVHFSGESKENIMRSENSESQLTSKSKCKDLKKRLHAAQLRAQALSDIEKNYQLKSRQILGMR
Particulars: at 0.1 µM.

Assay [15] concerns the target T6, Serine/threonine-protein kinase Nek2 (Homo sapiens). Particulars: at 1 µM.
The target of assay [16] is Serine/threonine-protein kinase Nek6 (Homo sapiens) (UniProt Q9HC98). Particulars: at 0.1 µM.
Assay [17] shares this target. Particulars: at 1 µM.
Assay [18] addresses Serine/threonine-protein kinase Nek7 (Homo sapiens) (UniProt Q8TDX7). Particulars: at 0.1 µM.
For assay [19] the target is unchanged. Conditions: at 1 µM.
The target in assay [20] is T7, Serine/threonine-protein kinase Nek9 (Homo sapiens) (UniProt Q8TD19).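 Also: reported value is the mean percent inhibition of NEK9.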
T7 sequence (whole entry): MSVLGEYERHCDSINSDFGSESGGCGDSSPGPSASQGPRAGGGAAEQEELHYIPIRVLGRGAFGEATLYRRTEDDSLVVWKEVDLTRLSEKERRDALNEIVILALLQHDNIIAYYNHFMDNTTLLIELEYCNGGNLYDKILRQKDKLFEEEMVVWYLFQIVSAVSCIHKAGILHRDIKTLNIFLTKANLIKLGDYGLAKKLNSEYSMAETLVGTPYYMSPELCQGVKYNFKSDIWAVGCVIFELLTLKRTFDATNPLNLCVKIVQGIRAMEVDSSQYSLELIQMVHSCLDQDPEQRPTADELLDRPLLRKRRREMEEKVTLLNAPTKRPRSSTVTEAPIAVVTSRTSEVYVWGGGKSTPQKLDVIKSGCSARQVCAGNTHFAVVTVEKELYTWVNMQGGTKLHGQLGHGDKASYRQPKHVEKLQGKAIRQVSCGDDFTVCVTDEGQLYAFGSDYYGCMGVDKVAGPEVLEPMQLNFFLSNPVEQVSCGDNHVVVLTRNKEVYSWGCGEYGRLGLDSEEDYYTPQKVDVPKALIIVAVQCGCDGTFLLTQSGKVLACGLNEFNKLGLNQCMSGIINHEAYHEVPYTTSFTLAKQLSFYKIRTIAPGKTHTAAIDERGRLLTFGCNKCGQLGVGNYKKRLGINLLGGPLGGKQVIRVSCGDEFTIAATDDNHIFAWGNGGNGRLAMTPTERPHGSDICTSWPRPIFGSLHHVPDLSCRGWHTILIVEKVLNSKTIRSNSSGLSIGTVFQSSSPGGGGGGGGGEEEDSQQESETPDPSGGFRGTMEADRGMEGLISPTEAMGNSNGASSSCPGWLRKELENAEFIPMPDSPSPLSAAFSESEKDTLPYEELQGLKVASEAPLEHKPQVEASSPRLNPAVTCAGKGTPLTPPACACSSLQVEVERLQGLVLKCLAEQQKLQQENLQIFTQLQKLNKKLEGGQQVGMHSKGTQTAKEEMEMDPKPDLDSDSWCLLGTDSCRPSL
Particulars: at 0.1 µM.

Chain of Serine/threonine-protein kinase Nek6 (Homo sapiens) (Q9HC98 whole entry): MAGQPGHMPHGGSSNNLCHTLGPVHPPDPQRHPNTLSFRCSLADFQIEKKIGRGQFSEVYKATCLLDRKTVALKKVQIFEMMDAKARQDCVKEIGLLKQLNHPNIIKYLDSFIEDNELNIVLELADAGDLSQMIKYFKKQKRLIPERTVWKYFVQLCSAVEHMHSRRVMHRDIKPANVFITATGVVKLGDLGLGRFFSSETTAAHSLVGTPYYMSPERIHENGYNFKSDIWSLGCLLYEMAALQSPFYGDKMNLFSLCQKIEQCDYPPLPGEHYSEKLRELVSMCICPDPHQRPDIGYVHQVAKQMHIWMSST
Chain of Serine/threonine-protein kinase Nek7 (Homo sapiens) (Q8TDX7 whole entry, looked up): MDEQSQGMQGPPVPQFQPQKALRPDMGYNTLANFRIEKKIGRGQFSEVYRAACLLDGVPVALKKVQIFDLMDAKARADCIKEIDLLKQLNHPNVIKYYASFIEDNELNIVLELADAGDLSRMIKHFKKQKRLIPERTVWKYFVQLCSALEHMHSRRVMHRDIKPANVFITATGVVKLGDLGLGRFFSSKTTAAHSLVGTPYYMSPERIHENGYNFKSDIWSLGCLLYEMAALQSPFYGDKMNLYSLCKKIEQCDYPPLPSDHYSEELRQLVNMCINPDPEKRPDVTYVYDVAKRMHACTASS
Chain of Casein kinase II subunit alpha (Homo sapiens) (P68400 whole entry, looked up): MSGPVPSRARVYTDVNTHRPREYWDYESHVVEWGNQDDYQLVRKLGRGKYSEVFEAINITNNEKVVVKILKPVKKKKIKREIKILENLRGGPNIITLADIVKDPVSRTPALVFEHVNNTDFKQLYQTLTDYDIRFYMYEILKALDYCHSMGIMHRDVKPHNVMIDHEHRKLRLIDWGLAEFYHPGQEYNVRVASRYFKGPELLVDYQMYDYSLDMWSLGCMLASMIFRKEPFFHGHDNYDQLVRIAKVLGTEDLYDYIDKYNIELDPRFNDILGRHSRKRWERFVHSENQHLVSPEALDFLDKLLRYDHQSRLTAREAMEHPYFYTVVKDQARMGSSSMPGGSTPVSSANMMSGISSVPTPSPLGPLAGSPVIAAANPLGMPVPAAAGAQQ
Chain of Sphingosine kinase 1 (Homo sapiens) (Q9NYA1 whole entry): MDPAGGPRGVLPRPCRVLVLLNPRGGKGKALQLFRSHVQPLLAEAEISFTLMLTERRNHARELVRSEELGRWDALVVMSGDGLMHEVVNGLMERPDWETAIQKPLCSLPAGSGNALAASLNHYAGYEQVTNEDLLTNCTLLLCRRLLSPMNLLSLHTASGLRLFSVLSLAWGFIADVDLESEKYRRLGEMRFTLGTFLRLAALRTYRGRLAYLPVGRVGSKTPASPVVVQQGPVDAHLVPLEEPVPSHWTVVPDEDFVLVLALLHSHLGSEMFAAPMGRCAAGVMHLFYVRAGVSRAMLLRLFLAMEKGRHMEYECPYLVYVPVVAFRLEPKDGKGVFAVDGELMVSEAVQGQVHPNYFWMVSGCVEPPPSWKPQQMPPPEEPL

Turning to `CCN1CCC(C(=O)Nc2n[nH]c3nnc(-c4cccc(F)c4F)cc23)CC1`, the inhibition in [1] is 4.91%; in [2] it was -2.69%; in [3], -1.5%; in [4] it was 5.2%; in assay [5], -0.24%; in assay [6] it was -3.04%. Further, the inhibition in assay [7] is 3.59%; in [8] it was -4.76%; in assay [9] it was -2.63%; in assay [10], -2.1%; in assay [11], -0.18%; in [12], -1.35%. The inhibition was -0.79% in assay [13]; -0.66% in [14]; -0.65% in assay [15]; 1.25% in [16]; -1.06% in [17]; -0.06% in assay [18]. Further, the inhibition in [19] is -1.15%; in [20], 4.77%.
